According to PubChem BioAssay (EPA / NIEHS):
Inconclusive results are not listed. Activity calls are given as the source filed them. Rule for the calls: active = hit-call score of the fitted dose curve at least 0.9, where 1 is the maximum; inconclusive = response in the unintended direction; inactive = score below 0.9.

biological target: Cellular tumor antigen p53 (Homo sapiens) (UniProt P04637); test: TOX21_p53_BLA_p4_ratio: Tox21 HCT-116 p53 Agonism Beta-lactamase Assay, Ratio, Phase 4 (AID 2283601)
In short: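 HCT116 cells carrying an inducible beta-lactamase reporter were plated at 4000 cells/well, rested 5 h, then exposed to compounds in DMSO (217-fold dilution) for 16 h at 37C. CCF4-AM substrate was loaded 2 h at room temperature; 460/530 nm emission ratio scored gain-of-signal versus DMSO.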

Chain of Cellular tumor antigen p53 (Homo sapiens) (P04637 whole entry, looked up): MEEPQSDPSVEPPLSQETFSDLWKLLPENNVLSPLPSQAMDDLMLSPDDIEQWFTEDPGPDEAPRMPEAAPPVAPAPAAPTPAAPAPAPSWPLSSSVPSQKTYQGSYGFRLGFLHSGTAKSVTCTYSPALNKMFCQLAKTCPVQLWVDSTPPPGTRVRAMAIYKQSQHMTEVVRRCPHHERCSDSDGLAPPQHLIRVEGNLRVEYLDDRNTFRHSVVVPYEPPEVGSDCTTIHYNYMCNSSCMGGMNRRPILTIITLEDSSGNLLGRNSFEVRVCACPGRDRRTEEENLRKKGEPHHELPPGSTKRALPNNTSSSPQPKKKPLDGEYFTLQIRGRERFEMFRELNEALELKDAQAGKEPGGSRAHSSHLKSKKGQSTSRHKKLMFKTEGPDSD

Row | SMILES | outcome | AC50
1 | CCCOC(=O)C(C)O (stereo not drawn) | inactive | 
2 | CC[N+](CC)(CC)CCC(O)(c1ccccc1)C1CCCCC1 (stereo not drawn) | inactive | 
3 | COS(=O)(=O)C(F)(F)F | inactive | 
4 | Cc1ccccc1N1CCN(CCc2nnc3n2CCCC3)CC1 | inactive | 
5 | CC(CCc1ccccc1)NCC(O)c1ccc(O)c(C(N)=O)c1 (stereo not drawn) | inactive | 
6 | C[C@@H]1O[C@@H](OC[C@H]2O[C@@H](Oc3c(-c4ccc(OCCO)c(OCCO)c4)oc4cc(OCCO)cc(O)c4c3=O)[C@H](O)[C@@H](O)[C@@H]2O)[C@H](O)[C@H](O)[C@H]1O | inactive | 
7 | C[C@@H](O)[C@H]1C(=O)N2C(C(=O)O)=C(S[C@@H]3CN[C@H](C(=O)N(C)C)C3)[C@H](C)[C@H]12 | inactive | 
8 | Oc1ccc(C2(c3ccc(O)cc3)CC3CC2C2CCCC32)cc1 (stereo not drawn) |  | 83.1 µM (active)
9 | CC1CCc2c(N3CCC(O)CC3)c(F)cc3c(=O)c(C(=O)O)cn1c23 (stereo not drawn) | inactive | 
10 | C=CCOc1ccc(CC(=O)O)cc1Cl | inactive | 
11 | NCC[C@H](O)C(=O)N[C@@H]1C[C@H](N)[C@@H](O[C@H]2O[C@H](CN)CC[C@H]2N)[C@H](O)[C@H]1O[C@H]1O[C@H](CO)[C@@H](O)[C@H](N)[C@H]1O | inactive | 
12 | CCOC(=O)Cc1cccc(-c2cc(CCCCCCc3ccc(O[C@H]4O[C@H](COC(C)=O)[C@@H](OC(C)=O)[C@H](OC(C)=O)[C@@H]4OC(C)=O)c(-c4cccc(CC(=O)OCC)c4)c3)ccc2O[C@H]2O[C@H](COC(C)=O)[C@@H](OC(C)=O)[C@H](OC(C)=O)[C@@H]2OC(C)=O)c1 | inactive | 
13 | O=C(O)c1ccc(OCCn2ccnc2)cc1 | inactive | 
14 | CCCCC(=O)O[C@]1(C(=O)CO)[C@H](C)C[C@H]2[C@@H]3CCC4=CC(=O)C=C[C@]4(C)[C@@]3(F)[C@@H](O)C[C@@]21C | inactive | 
15 | O=c1[nH]c2cc(C(F)(F)F)c(N3CCOCC3)cc2n(CP(=O)(O)O)c1=O | inactive | 
16 | CCCCC(=O)O[C@H]1CC[C@H]2[C@@H]3CCc4cc(O)ccc4[C@H]3CC[C@]12C | inactive | 
17 | Nc1ccc(S(=O)(=O)Nc2ccnn2-c2ccccc2)cc1 | inactive | 
18 | CN1CCN2c3ccccc3Cc3ccccc3C2C1 (stereo not drawn) |  | 43.6 µM (active)
19 | CC(=O)N[C@H]1[C@H]([C@H](O)[C@H](O)CO)OC(C(=O)O)=C[C@@H]1N=C(N)N | inactive | 
20 | OC[C@H]1O[C@@H](n2cnc3c2NC=NC[C@H]3O)C[C@@H]1O | inactive | 
21 | CC1=CC(=O)CC(C)(C)C1=O | inactive | 
22 | c1ccc2c(c1)CCc1ccccc1N2 | inactive | 
23 | CCOC(=O)CC(=O)c1cc(F)c(Cl)nc1Cl | inactive | 
24 | C=C(C)C(=O)OCCC[Si](Cl)(Cl)Cl | inactive | 
25 | COc1ccc(C(=O)c2ccc(OC)cc2O)c(O)c1 | inactive | 
26 | O=C(O)c1ccccc1OP(=O)(O)O | inactive | 
27 | COc1cc2c(c(OC)c1OC)-c1c(cc3c(c1OC)OCO3)C[C@@H](C)[C@](C)(O)C2 | inactive | 
28 | CCCCCCCCCCCCCCCC(=O)OC[C@@H](COP(=O)([O-])OCC[N+](C)(C)C)OC(=O)CCCCCCCCCCCCCCC | inactive | 
